Hits are enriched below; roughly 10% of the tested compounds scored in any of these assays.
RORg inh: ROR gamma (mouse) transcription inhibition. Drosophila S2 Gal4-RORgamma UAS-luciferase reporter, 20 h. Potency, µM (top dose mostly 53.6 µM), most hits filed as inhibitors. AID 2551. actives 5.4% (n = 310,000). P51450; note: nearly all actives have a fitted effect of over 60% in size
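Schneider cells (Drosophila), stable Gal4 DBD–ROR gamma + UAS-luc; 1 hr cmpd preincubation; Cu2+ induction 700 uM final; 20 hr ambient; luminescence.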
SW480 rereplic: inducers of DNA re-replication in SW480 colon cancer cells; SW480 DNA re-replication, Hoechst DNA content imaging, 48 h; Potency, µM (titrated, usually from 46.1 µM), most hits filed as activators; actives 1.8% (n = 340,000); AID 624297; note: nearly all actives have a fitted effect of over 55% in size
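Compounds, transferred as 23 nL by pin tool, were incubated with cells for 48 hr; DNA content per nucleus was then quantified by Hoechst staining and fluorescence plate imaging.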
ELG1 repair inh: ELG1-dependent DNA repair inhibition; HEK293T ELG1-luciferase reporter, luminescence, 16 h; DNA damage induced by 5-fluorouridine; Potency, µM (series often up to 46.1 µM), most hits filed as inhibitors; actives 2.3% (n = 330,000); AID 504467; note: nearly all actives have a fitted effect of over 55% in size
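Quantitative HTS, concentration-response format. 2,000 cells/well co-treated with 5-fluorouridine and compound, 16 hr in 5% CO2 at 37 °C; ONE-Glo luminescence read after 30 min.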
Gal4-VP16 FLuc: counter-screen for ROR gamma inhibitors: Gal4-VP16 reporter; Potency, µM (top dose mostly 53.6 µM), most hits filed as inhibitors; Drosophila S2 Gal4-VP16 UAS-luciferase, luminescence, 20 h; actives 3.5% (n = 310,000); AID 2546;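 note: Gal4-VP16 expression switched on by copper sulfate through the metallothionein promoter; nearly all actives have a fitted effect of over 50% in size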
MCF10A rereplic: induces DNA re-replication in MCF 10a normal breast cells. MCF 10A DNA re-replication, Hoechst nuclear intensity, 48 h. Potency, µM (top dose mostly 46.1 µM), usual class: activators. actives 2.9% (n = 350,000). AID 624296; note: nearly all actives have a fitted effect of over 50% in size
ELG1 FLuc counter: luciferase inhibition in cell-free luciferin readout for ELG1 hits. shares compounds with ELG1 repair inh. cell-free firefly luciferase luminescence counter-screen, ViewLux. Potency, µM (titrated, usually from 46.1 µM), hits mostly inhibitors. actives 3% (n = 350). AID 624247
ELG1 Luc conf: human ELG1 repair inhibition, luciferase-tagged ELG1 confirmation; shares compounds with ELG1 repair inh; HEK293T ELG1-luciferase levels, luminescence; cells co-treated with 5-fluorouridine; Potency, µM (top dose mostly 46.1 µM), most hits filed as inhibitors; actives 68% (n = 670); AID 624248; note: nearly all actives have a fitted effect of over 55% in size
ELG1 MMS Luc: inhibits ELG1-dependent repair under MMS stimulation in HEK293T cells; HEK293T luciferase-tagged ELG1 level, MMS stimulated; Potency, µM (top dose mostly 46.1 µM), actives largely listed as inhibitors; shares compounds with ELG1 repair inh; actives 53% (n = 670); AID 624249; note: nearly all actives have a fitted effect of over 60% in size
ELG1 5FU viab: confirmation of ELG1 repair inhibitors: viability with 5FU; shares compounds with ELG1 repair inh; cell viability with 5-FU, ELG1-dependent repair; Potency, µM (doses to about 46.1 µM), hits mostly cytotoxic; 670 tested, under 10 active;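 note: ELG1-luc HEK293T cells cotreated with 5-fluorouridine at 10 µM final; viability measured 16 h after compound addition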
ELG1 MMS viab: confirmation of ELG1 repair inhibitors: viability with MMS; shares compounds with ELG1 repair inh; Potency, µM (titrated, usually from 46.1 µM), usual class: cytotoxic; Cell viability with MMS, ELG1-dependent DNA repair; actives 33% (n = 670);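 note: ELG1-luc HEK293T cells co-treated with 10 µM MMS; viability read 16 h after compound addition; nearly all actives have a fitted effect of over 60% in size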
Cell viab unstim: counter-screen for ELG1 repair inhibitors: unstimulated cell viability; shares compounds with ELG1 repair inh; cell viability counter-screen, unstimulated, luminescence; Potency, µM (series often up to 45.9 µM), usual class: cytotoxic; actives 8% (n = 900); AID 624252;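 note: compound exposure lasted 16 hours before reading; nearly all actives have a fitted effect of over 55% in size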
FLuc biochem: firefly luciferase inhibition counter-screen; shares compounds with ELG1 repair inh; purified firefly luciferase, luminescence counter-screen; Potency, µM (titrated, usually from 57.5 µM), most hits filed as inhibitors; actives 10% (n = 350)
Numbers stand for hits; . = inactive; ? = inconclusive; / = no result shown; [ ] = remark or other dose. Calls come from the whole dose curve; as a rule, active = well fitted curve in the direction sought with a large enough effect; inconclusive = small, poorly fitted or top-dose-only effect, or another doubt; inactive = no such curve, though single readings can be large; an effect the other way counts as inactive or inconclusive.

SMILES	RORg inh	SW480 rereplic	ELG1 repair inh	Gal4-VP16 FLuc	MCF10A rereplic	ELG1 FLuc counter	ELG1 Luc conf	ELG1 MMS Luc	ELG1 5FU viab	ELG1 MMS viab	Cell viab unstim	FLuc biochem
S=C(NCCc1ccccc1)NC1CCC(NC(=S)NCCc2ccccc2)CC1 (configuration not stated)	.	.	.	.	.	/	/	/	/	/	/	/
CC(=O)NCCCC[C@H](NC(=O)OC(C)(C)C)C(=O)Nc1ccc2c(C(F)(F)F)cc(=O)oc2c1	.	/	/	.	/	/	/	/	/	/	/	/
OCCC1CN(Cc2ccon2)CCN1Cc1ccc(F)c(F)c1 (configuration not stated)	.	.	.	.	.	/	/	/	/	/	/	/
COc1ccc(-c2cc(C(F)(F)F)n3nc(C(=O)Nc4cc(C)on4)cc3n2)cc1OC	.[0.365 µM]	.	3.7µM	/	?	/	?	.	?	?	.	/
COc1cc(C)c(CN2CCN(CC(=O)Nc3ccccc3C(=O)NC3CC3)CC2)cc1OC	/	.	3.66µM	/	.	/	3.97µM	28.1µM	?	.	.	/
COc1ccc(C(CC(=O)c2ccc(C)cc2)Nc2ccc([N+](=O)[O-])cc2)cc1 (configuration not stated)	.	.	.	.	?	/	/	/	/	/	/	/
CCOC(=O)c1c(C)[nH]c(C(=O)OCC(=O)N2c3ccccc3CC2C)c1C (configuration not stated)	.	.	?	.	.	/	/	/	/	/	/	/
O=C1c2ccccc2-c2nc3ccccc3nc21	.	.	?	.	.	/	/	/	/	/	/	/
CN(CCCC(=O)Nc1ccncc1)S(=O)(=O)c1ccc(Cl)cc1	.	.	2.3µM	16µM	.	.	.	7.9µM	.	7.9µM	?	.
CCOc1ccc(C2CC(c3ccc(F)cc3)n3ncnc3N2)cc1 (configuration not stated)	?	.	.	.	.	/	/	/	/	/	/	/
O=C(CSc1nccn1Cc1ccco1)Nc1ccccc1C(F)(F)F	.	.	?	?	.	/	/	/	/	/	/	/
CCc1cn(C2CC(O)C(CO)O2)c(=O)[nH]c1=O (configuration not stated)	/	.	?	/	.	/	/	/	/	/	/	/
c1ccc(Cn2c(NCc3ccco3)nc3ccccc32)cc1	.	.	.	.	.	/	/	/	/	/	/	/
COc1ccc(Nc2nc(-c3ccncc3)nc3ccccc23)cc1	.	18µM	2.9µM	.	?	.	5µM	?	?	.	?	.
CCCN1CCN(S(=O)(=O)c2cn(C)nc2C)CC1	/	.	.	/	.	/	/	/	/	/	/	/
COc1ccc(OC)c(NC(=O)c2ccc3c(=O)n(CCc4ccccc4)c(=S)[nH]c3c2)c1	0.79µM	.	1.5µM	0.89µM	.	/	?	0.56µM	.	0.63µM	?	/
O=C(N/N=C/c1cccnc1)c1ccccc1Br	.	.	.	.	.	/	/	/	/	/	/	/
OCCCNc1ncnc2scc(-c3ccc(Cl)cc3)c12	?	.	4.6µM	.	.	/	5.6µM	16µM	.	.	?	/
Cc1ccc2nc(-c3ccc(N4C(=NC(=O)CCC(=O)O)SC5CS(=O)(=O)CC54)cc3)sc2c1 (configuration not stated)	?	/	?	.	?	/	/	/	/	/	/	/
CN1/C(=C\C(=O)C[n+]2ccc3ccccc3c2)C(C)(C)c2ccccc21	.	?	1.2µM	?	?	/	?	2µM	.	2.8µM	?	/
OCCNc1cc(Cl)ncn1	.	.	.	.	.	/	/	/	/	/	/	/
Cc1cccc(/C=C/c2onc(C)c2S(=O)(=O)N2CCC(C(=O)N3CCCCC3)CC2)c1	.	.	2.9µM	.	.	/	2.2µM	?	?	.	.	/
COc1ccc(/C=C/c2onc(C)c2S(=O)(=O)N2CCC(C(=O)N3CCCCCC3)CC2)cc1	.	.	2.6µM	.	?	/	3.1µM	16µM	?	.	.	/
COc1ccc(S(=O)(=O)N2CCOC23CCN(S(=O)(=O)c2cc(C)ccc2OC)CC3)cc1	/	.	.	/	.	/	/	/	/	/	/	/
COc1ccc(C(C)=O)cc1CC(=O)NC1CCCCCC1	.	.	.	.	.	/	/	/	/	/	/	/
SMILES	RORg inh	SW480 rereplic	ELG1 repair inh	Gal4-VP16 FLuc	MCF10A rereplic	ELG1 FLuc counter	ELG1 Luc conf	ELG1 MMS Luc	ELG1 5FU viab	ELG1 MMS viab	Cell viab unstim	FLuc biochem
O=C(CCCC(=O)NCCc1ccccc1)NCCc1ccccc1	.	.	.	.	.	/	/	/	/	/	/	/
COc1cc(/C=N/N=C2\CC3CCC2(C)C3(C)C)ccc1O (configuration not stated)	?	.	/	?	?	/	/	/	/	/	/	/
COc1cc2c(C(=O)Nc3ccccc3F)cn(C)c(=O)c2cc1OC	.	.	.	.	.	.	18µM	.	?	?	.	.
CN(C)S(=O)(=O)c1cccc(CSCc2cccc(S(=O)(=O)N(C)C)c2)c1	.	.	1.3µM	?	.	/	?	1.1µM	.	1.1µM	?	/
COC(=O)Cc1csc(Nc2ccccc2Cl)n1	.	.	?	.	.	/	/	/	/	/	/	/
CC1CCc2nc(N)c(C#N)c(-c3cccnc3)c2C1 (configuration not stated)	.	.	1.2µM	.	?	/	1.6µM	14µM	.	22µM	.	/
CCOC(=O)c1c(C)c(C(=O)Nc2ccc3c(c2)OCCO3)c(C)n1C	.	.	?	.	?	/	/	/	/	/	/	/
COc1cc(NC(=O)c2cccs2)c(OC)cc1NC(=O)Nc1ccc(F)cc1	?	.	.	.	.	/	/	/	/	/	/	/
CC(C)Cn1c(N)c(C(=O)COC(=O)CC23CC4CC(CC(C4)C2)C3)c(=O)n(C)c1=O	.	.	3.7µM	?	12µM	/	2µM	1.1µM	.	1µM	16µM	/
CSc1nc(N)nc2c1ncn2Cc1ccccc1	/	.	/	/	.	/	/	/	/	/	/	/
COc1cc(C(=O)NCc2ccccc2)cc(Br)c1OC	.	.	3.7µM	.	.	/	?	.	?	.	.	/
C[C@H](CO)N1C[C@H](C)[C@@H](CN(C)C(=O)Nc2ccc(C(F)(F)F)cc2)Oc2c(NC(=O)Nc3ccccc3)cccc2C1=O	/	.	0.52µM	/	?	.	6.3µM	.	?	.	?	?
COc1cc(C(=O)Nc2nnc(C3CC3)s2)ccc1OCc1c(C)noc1C	.	.	.	.	.	/	/	/	/	/	/	/

Screening data from PubChem BioAssay.
